The record followed here is PubChem BioAssay (Tox21).

SMILES strings stand for the structures. Inconclusive results are not listed. Where a call stands in place of a potency, no number is given. Unmarked numbers belong to inactive results. Calls of active or inactive are those of the source. Calls follow the shape of the dose curve; as a rule, active = well fitted activation curve with a large enough effect in the repeat runs; inconclusive = weak or mixed curves; inactive = flat fitted curve, though single readings scatter.
Potency is read from the fitted curve at half-maximal effect.

This test in a line: A CellTox Green Cytotoxicity Assay to monitor cytotoxicity in HepG2 cells - 32 hour (AID 1224883). Also: nearly all actives have a fitted effect of over 50% in size. Conditions: CellTox Green fluorescence; series mostly up to 76.8 µM. The text has this:
National Center for Advancing Translational Sciences [NCATS]
NIH Chemical Genomics Center [NCGC]
U.S. Environmental Protection Agency [EPA]
National Institutes of Environmental Health Sciences [NIEHS]
National Toxicology Program [NTP]
Cell-based models are critical for drug discovery. Determining the natural cytotoxic effects resulting from test compounds is an essential research activity. A CellTox Green Cytotoxicity Assay to monitor cytotoxicity in real time of continues cell culture during 40 hours of the compound treatment was used to screen Tox21 10K library compounds in HepG2 cells. CellTox Green Cytotoxicity Assay is a nonlytic, homogeneous, biofluorescent method to measure cytotoxicity in cell culture after experimental manipulation. The assay system uses a proprietary asymmetric cyanine dye that is excluded from viable cells but preferentially stains the dead cell's DNA. […] Viable cells produce no appreciable increases in fluorescence. Therefore, the fluorescence signal produced by the binding interaction with dead cell DNA is proportional to cytotoxicity.
The mixture of HepG2 cell suspension and reagents were dispensed at 600cells/6 ul/well in 1536-well tissue culture treated black solid bottom plates using a Multidrop dispenser. After the assay plates were incubated at a 37 C/5% CO2 incubator for 5 hours, 23 nL of compounds dissolved in DMSO, positive and negative controls was transferred to the assay plate by a pintool work station. The plates were incubated at 37 C for 40 hours. The fluorescence intensity were measured at 0h, 8h, 16h, 24h, 32h and 40h time points using ViewLux plate reader during compound treatment.
For `CC(=O)[C@H]1CC[C@H]2[C@@H]3C[C@H](C)C4=CC(=O)CC[C@]4(C)[C@H]3[C@@H](O)C[C@]12C`, the Potency entry was “inactive”.

Turning to `NC(=O)Cn1c(=O)cc(CCN2CCN(c3nccc4sccc34)CC2)c2ccc(F)cc21`, the Potency result is “inactive”. Still for that read-out and setting: with `CCCCN(CCCC)C(=S)SSC(=S)N(CCCC)CCCC` the entry was “inactive”; with `C[C@@H]1C[C@H]2[C@@H]3CCC4=CC(=O)C=C[C@]4(C)[C@@]3(F)[C@@H](O)C[C@]2(C)[C@@]1(O)C(=O)CO`, “inactive”. With `OCC1CC=CCC1` (stereo not given), the Potency result was “inactive”. For `O=C1OCCN1/N=C/c1ccc([N+](=O)[O-])o1`, the Potency entry was “inactive”. Same read-out and setting: with `CNC(=O)N(c1ccccc1)c1ccccc1` the entry was “inactive”; with `O=C(c1ccc(O)cc1)c1ccc(Cl)cc1`, “inactive”. Still for that read-out and setting: with `Cc1nc2ccccc2s1` the entry was “inactive”; with `CC1=CC(=O)CC(C)(C)C1(O)/C=C/C(C)=C\C(=O)O` (stereo not given), “inactive”. Still for that read-out and setting: with `O=S1OCCO1` the entry was “inactive”; with `Nc1ccc(C(=O)OCCCOC(=O)c2ccc(N)cc2)cc1`, “inactive”; with `OCCSc1ccccc1`, “inactive”.

Take `CCN(Cc1cccc(S(=O)(=O)O)c1)c1ccc(C(=C2C=CC(=[N+](CC)Cc3cccc(S(=O)(=O)[O-])c3)C=C2)c2ccccc2)cc1`: the Potency entry was “inactive”. The same measure, in the same setting: with `CCCCCCCCCCOS(=O)(=O)O` the entry was “inactive”.

Turning to `C[N+](C)(C)CCOC(N)=O`, the Potency result is “inactive”. On the same count and under the same terms, the entry for `ON(Cc1ccccc1)Cc1ccccc1` is “inactive”.

On to `C=CCCCCCCCCCCCCCCCC`, for which the cytotoxicity increase is -20.4% [at 6.97 µM]. As to `CCCCCCOC(=O)C(C)C`, the Potency entry is “inactive”. The same measure, in the same setting: with `CCC(=O)Oc1ccc(/C(CC)=C(\CC)c2ccc(OC(=O)CC)cc2)cc1` the entry was “inactive”; with `O=[N+]([O-])c1cccc(S(=O)(=O)NCCNS(=O)(=O)c2cccc([N+](=O)[O-])c2)c1`, “inactive”; with `C/C(=N/NC(=O)c1ccncc1)C(=O)O`, “inactive”.

Take `CC(=O)N(c1onc(C)c1C)S(=O)(=O)c1ccc(N)cc1`: the Potency entry is “inactive”. Consider `C(=C\c1ccccc1)/CN1CCN(C(c2ccccc2)c2ccccc2)CC1`, for which the Potency entry was “inactive”. For the compound `CCOC(=O)N1CCC(n2c(=O)[nH]c3cc(Cl)ccc32)CC1`, the Potency entry is “inactive”. Consider `CCCOCCOCCO`, for which the Potency result was “inactive”. The same measure, in the same setting: with `CC(C)(O)c1ccccc1CC[C@@H](SCC1(CC(=O)O)CC1)c1cccc(/C=C/c2ccc3ccc(Cl)cc3n2)c1` the entry was “inactive”; with `Cc1cc(C(=C2C=CC(=Nc3ccc(S(=O)(=O)O)cc3S(=O)(=O)O)C=C2)c2ccc(Nc3ccc(S(=O)(=O)O)cc3)cc2)ccc1N`, “inactive”; with `CO[C@H]1C=CO[C@@]2(C)Oc3c(C)c(O)c4c(O)c(c5c(c4c3C2=O)=NC2(CCN(CC(C)C)CC2)N=5)NC(=O)/C(C)=C\C=C/[C@H](C)[C@H](O)[C@@H](C)[C@@H](O)[C@@H](C)[C@H](OC(C)=O)[C@@H]1C`, 47.9 µM (active). As for `CNCCCC1c2ccccc2C=Cc2ccccc21`, the Potency is 23.9 µM (active). Take `COc1cc2ncnc(Nc3ccc(F)c(Cl)c3)c2cc1OCCCN1CCOCC1`: the Potency was 23.9 µM (active). As to `O=C(CCCCCCC(=O)Nc1ccccc1)NO`, the Potency is 2.68 µM (active). The same measure, in the same setting: with `C[C@@H]1C[C@H]2[C@@H]3CCC4=CC(=O)C=C[C@]4(C)[C@@]3(F)[C@@H](O)C[C@]2(C)[C@H]1C(=O)CO` the entry was “inactive”; with `CCCCCCCCCCCC(=O)[O][Sn]([CH2]CCC)([CH2]CCC)[O]C(=O)CCCCCCCCCCC`, 19 µM (active); with `N#C[C@@H]1C[C@@H]2C[C@@H]2N1C(=O)[C@@H](N)C12CC3CC(CC(O)(C3)C1)C2`, “inactive”. The same measure, in the same setting: with `CCOC(=O)OCC` the entry was “inactive”; with `CN(C(=O)C(Cl)Cl)c1ccc(OC(=O)c2ccco2)cc1`, “inactive”. As to `CCCC(=O)O[C@]1(C(=O)COC(=O)CC)CC[C@H]2[C@@H]3CCC4=CC(=O)CC[C@]4(C)[C@H]3[C@@H](O)C[C@@]21C`, the cytotoxicity increase was -8.25% [at 15.8 µM]. Consider `Cc1ccc(Nc2nccc(N(C)c3ccc4c(C)n(C)nc4c3)n2)cc1S(N)(=O)=O`, for which the Potency result was “inactive”. The same measure, in the same setting: with `O=C(O)c1snc(Cl)c1Cl` the entry was “inactive”.
